Data as given in PubChem BioAssay (EPA / NIEHS).
Inconclusive results are not listed. Activity calls are given as the source filed them. The calls were made as follows: active = hit-call score of the fitted dose curve at least 0.9, where 1 is the maximum; inconclusive = response in the unintended direction; inactive = score below 0.9.

Key:
[1] = target: human Peroxisome Proliferator-activated Receptor alpha (PPARa), PPARA (gene 5465) (UniProt Q07869); test: ATG_PPARa_TRANS: Attagene TRANS-FACTORIAL HepG2 Assay for human Peroxisome Proliferator-activated Receptor alpha (PPARa) (AID 2283001);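 as to AC50: potency for gain of reporter signal over DMSO so agonist or activator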
Sequence of human Peroxisome Proliferator-activated Receptor alpha (PPARa), PPARA (gene 5465) (Q07869 whole entry, looked up, the tested form may be a part): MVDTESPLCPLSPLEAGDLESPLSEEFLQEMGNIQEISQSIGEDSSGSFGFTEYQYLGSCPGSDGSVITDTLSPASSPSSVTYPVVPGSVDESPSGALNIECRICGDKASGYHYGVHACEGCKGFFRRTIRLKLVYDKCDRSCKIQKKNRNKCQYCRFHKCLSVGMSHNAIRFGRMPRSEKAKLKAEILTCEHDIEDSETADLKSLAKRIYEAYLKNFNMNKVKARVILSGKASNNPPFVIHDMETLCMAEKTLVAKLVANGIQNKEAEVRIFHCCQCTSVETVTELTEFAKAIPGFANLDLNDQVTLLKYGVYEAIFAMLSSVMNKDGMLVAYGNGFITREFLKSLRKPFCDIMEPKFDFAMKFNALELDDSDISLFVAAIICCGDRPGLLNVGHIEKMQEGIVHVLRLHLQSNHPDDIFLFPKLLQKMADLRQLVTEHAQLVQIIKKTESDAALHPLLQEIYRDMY
How it was run: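 Transient HepG2 transfection, GAL4-UAS reporters, NR-Gal4 chimeras; 24 h compound exposure. Readout: reporter transcripts by RT-PCR, 6-FAM primer extension, HpaI digest, capillary electrophoresis. Positive direction vs DMSO baseline.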

[2] = target: Peroxisome proliferator-activated receptor gamma (Homo sapiens) (UniProt P37231); test: ATG_PPARg_TRANS: Attagene TRANS-FACTORIAL HepG2 Assay for human Peroxisome Proliferator-activated Receptor-gamma (PPARg) (AID 2283007)
Sequence of Peroxisome proliferator-activated receptor gamma (Homo sapiens) (P37231 whole entry, looked up): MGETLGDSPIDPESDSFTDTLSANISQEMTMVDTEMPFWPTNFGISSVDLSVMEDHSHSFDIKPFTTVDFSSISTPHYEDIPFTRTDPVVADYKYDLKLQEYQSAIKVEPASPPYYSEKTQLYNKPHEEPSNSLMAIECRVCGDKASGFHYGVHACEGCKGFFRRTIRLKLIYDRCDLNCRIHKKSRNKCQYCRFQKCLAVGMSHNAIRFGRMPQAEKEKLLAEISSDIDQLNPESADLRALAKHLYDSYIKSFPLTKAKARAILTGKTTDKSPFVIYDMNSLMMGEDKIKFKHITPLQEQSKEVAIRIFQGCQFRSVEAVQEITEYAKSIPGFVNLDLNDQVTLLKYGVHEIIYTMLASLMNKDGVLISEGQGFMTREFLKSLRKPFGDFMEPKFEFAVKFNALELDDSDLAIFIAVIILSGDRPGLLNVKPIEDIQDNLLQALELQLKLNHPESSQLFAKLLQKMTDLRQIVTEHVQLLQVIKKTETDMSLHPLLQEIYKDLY
How it was run: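 Twenty-four hours after chemical dosing of transiently transfected HepG2 cells, isolated RNA was converted to cDNA, reporter sequences amplified and 6-FAM-labelled, then HpaI-digested and analysed by capillary electrophoresis. Signal increase against DMSO was fitted.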

[3] = target: Nuclear receptor subfamily 1 group I member 2 (Homo sapiens) (UniProt O75469); test: ATG_PXR_TRANS: Attagene TRANS-FACTORIAL HepG2 Assay for human Pregnane X Receptor (PXR) (AID 2283008)
Sequence of Nuclear receptor subfamily 1 group I member 2 (Homo sapiens) (O75469 whole entry, looked up, the tested form may be a part): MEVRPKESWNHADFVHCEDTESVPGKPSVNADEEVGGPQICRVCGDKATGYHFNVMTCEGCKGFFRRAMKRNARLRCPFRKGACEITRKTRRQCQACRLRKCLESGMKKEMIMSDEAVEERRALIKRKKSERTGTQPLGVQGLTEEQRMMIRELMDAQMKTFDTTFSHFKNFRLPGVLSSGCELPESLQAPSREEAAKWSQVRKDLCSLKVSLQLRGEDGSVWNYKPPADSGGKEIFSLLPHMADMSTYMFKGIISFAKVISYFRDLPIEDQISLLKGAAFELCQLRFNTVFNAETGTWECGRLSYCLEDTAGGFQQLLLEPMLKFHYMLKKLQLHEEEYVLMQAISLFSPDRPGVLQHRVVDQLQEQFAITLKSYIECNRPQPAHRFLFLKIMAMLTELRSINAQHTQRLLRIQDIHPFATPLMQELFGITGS
How it was run: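 HepG2 transfected (FuGene 6) with GAL4-UAS reporter units + PXR-Gal4 chimera; dosed 24 h. Total RNA → oligo(dT) RT → PCR → 6-FAM primer extension → HpaI cut → CE. Gain-of-signal vs DMSO.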

[4] = target: human RAR-related Orphan Receptor gamma (RORg), RORC (gene 6097) (UniProt P51449); test: ATG_RORg_TRANS: Attagene TRANS-FACTORIAL HepG2 Assay for human RAR-related Orphan Receptor gamma (RORg) (AID 2283011)
How it was run: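 Readout: reporter transcript induction (RT-PCR, fluorescent primer extension, capillary electrophoresis) after 24 h compound exposure of transiently transfected HepG2 cells carrying a RORg-Gal4 chimera and GAL4-UAS reporters; DMSO served as baseline, with increasing signal fitted.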

[5] = target: Retinoic acid receptor RXR-alpha (Homo sapiens) (UniProt P19793); test: ATG_RXRa_TRANS: Attagene TRANS-FACTORIAL HepG2 Assay for human Retinoid X Receptor alpha (RXRa) (AID 2283012)
Sequence of Retinoic acid receptor RXR-alpha (Homo sapiens) (P19793 whole entry, looked up, the tested form may be a part): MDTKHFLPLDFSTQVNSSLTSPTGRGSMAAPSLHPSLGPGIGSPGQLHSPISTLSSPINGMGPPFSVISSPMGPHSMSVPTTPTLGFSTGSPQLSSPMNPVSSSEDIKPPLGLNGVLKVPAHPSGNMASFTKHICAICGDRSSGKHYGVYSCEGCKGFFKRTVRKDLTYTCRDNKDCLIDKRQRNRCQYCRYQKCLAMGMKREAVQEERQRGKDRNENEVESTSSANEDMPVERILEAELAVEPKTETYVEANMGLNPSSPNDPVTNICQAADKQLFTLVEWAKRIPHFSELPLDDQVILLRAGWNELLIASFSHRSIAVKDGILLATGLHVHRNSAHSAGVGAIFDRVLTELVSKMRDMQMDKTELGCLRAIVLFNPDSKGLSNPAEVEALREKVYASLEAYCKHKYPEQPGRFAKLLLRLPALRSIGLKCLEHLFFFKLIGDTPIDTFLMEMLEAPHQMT
How it was run: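 Read-out: fluorescent reporter-transcript fragments quantified by capillary electrophoresis after RT-PCR. Transiently transfected HepG2 cells carrying GAL4-UAS reporters and NR-GAL4 chimeras were exposed to chemical for 24 h; activity scored as increase over DMSO.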

[6] = target: human Retinoid X Receptor beta (RXRb), RXRB (gene 6257) (UniProt P28702); test: ATG_RXRb_TRANS: Attagene TRANS-FACTORIAL HepG2 Assay for human Retinoid X Receptor beta (RXRb) (AID 2283013)
Sequence of human Retinoid X Receptor beta (RXRb), RXRB (gene 6257) (P28702 whole entry, looked up, the tested form may be a part): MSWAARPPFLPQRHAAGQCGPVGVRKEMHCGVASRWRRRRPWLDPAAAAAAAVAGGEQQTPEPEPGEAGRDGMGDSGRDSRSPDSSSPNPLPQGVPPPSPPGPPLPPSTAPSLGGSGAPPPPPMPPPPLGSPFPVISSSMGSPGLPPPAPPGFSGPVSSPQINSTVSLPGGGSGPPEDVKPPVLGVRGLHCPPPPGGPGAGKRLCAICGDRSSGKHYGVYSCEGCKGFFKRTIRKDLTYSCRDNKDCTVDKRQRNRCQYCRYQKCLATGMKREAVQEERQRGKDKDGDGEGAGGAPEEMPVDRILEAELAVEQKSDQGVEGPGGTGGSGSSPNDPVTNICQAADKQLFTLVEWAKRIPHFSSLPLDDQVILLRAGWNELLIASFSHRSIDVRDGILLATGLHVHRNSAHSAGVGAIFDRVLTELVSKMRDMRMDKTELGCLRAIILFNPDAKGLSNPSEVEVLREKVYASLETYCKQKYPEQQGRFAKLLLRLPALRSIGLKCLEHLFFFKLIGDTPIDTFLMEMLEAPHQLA
How it was run: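 Read-out: reporter mRNA induction via RT-PCR plus capillary electrophoresis fluorescence, analysed as signal increase relative to DMSO. Cells were human HepG2, transiently transfected with GAL4-UAS reporter constructs and chimeric receptor-Gal4 fusions, dosed for 24 h.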

[7] = target: Retinoic acid receptor alpha (Homo sapiens) (UniProt P10276); test: ATG_RARa_TRANS: Attagene TRANS-FACTORIAL HepG2 Assay for human Retinoic Acid Receptor alpha (RARa) (AID 2283005)
Sequence of Retinoic acid receptor alpha (Homo sapiens) (P10276 whole entry, looked up, the tested form may be a part): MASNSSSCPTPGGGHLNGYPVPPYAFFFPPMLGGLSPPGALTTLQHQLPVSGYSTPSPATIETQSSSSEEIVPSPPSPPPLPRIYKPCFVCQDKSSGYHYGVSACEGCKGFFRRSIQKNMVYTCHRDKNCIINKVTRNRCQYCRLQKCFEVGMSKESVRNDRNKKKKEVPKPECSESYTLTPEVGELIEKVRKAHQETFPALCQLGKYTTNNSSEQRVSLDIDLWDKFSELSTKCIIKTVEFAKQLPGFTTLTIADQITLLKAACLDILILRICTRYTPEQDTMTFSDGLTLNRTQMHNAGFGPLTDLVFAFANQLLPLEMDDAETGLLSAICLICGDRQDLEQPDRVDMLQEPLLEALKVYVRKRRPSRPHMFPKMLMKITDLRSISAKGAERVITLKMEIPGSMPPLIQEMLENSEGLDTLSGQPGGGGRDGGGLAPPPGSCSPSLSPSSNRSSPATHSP
How it was run: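 HepG2 transiently transfected with multiplex GAL4-UAS reporter units including a human RARa–GAL4 chimera; 24 h compound exposure. Reporter mRNA quantified by RT-PCR, 6-FAM labeling and capillary electrophoresis; gain of signal versus DMSO.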

[8] = target: human RAR-related Orphan Receptor beta (RORb), RORB (gene 6096) (UniProt Q92753); test: ATG_RORb_TRANS: Attagene TRANS-FACTORIAL HepG2 Assay for human RAR-related Orphan Receptor beta (RORb) (AID 2283010)
Sequence of human RAR-related Orphan Receptor beta (RORb), RORB (gene 6096) (Q92753 whole entry, looked up, the tested form may be a part): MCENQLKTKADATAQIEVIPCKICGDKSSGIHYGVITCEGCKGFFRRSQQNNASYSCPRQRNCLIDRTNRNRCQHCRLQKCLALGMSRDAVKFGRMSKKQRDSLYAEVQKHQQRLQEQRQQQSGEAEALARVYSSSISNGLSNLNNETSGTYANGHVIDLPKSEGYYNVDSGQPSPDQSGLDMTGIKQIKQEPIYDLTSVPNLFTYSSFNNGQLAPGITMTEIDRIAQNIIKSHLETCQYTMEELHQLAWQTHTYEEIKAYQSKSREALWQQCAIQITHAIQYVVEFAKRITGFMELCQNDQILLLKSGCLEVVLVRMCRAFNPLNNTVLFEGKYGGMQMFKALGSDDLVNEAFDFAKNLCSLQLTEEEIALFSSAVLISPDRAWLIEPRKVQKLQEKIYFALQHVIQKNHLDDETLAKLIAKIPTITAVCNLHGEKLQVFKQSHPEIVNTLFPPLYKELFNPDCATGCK
How it was run: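 HepG2, transient MRTU transfection (GAL4-UAS reporters, exogenous NR-Gal4 chimeras); 24 h compound exposure; total RNA → RT-PCR → 6-FAM primer extension → HpaI digest → CE fluorescence. Positive direction vs DMSO baseline.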

[9] = target: human Retinoic Acid Receptor gamma (RARg), RARG (gene 5916) (UniProt P13631); test: ATG_RARg_TRANS: Attagene TRANS-FACTORIAL HepG2 Assay for human Retinoic Acid Receptor gamma (RARg) (AID 2283009)
Sequence of human Retinoic Acid Receptor gamma (RARg), RARG (gene 5916) (P13631 whole entry, looked up, the tested form may be a part): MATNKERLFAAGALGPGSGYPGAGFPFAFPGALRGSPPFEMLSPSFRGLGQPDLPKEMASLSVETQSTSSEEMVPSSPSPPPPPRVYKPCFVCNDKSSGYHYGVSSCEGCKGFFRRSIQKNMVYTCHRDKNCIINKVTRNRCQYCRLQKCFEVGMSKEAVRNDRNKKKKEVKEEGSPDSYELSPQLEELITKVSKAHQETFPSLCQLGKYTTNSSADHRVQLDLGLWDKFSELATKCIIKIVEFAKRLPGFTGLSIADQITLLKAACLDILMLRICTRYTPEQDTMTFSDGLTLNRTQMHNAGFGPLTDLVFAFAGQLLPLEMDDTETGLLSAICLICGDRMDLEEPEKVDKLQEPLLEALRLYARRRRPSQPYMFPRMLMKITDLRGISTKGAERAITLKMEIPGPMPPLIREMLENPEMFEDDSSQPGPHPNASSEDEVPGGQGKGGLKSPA
How it was run: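 Readout: reporter transcript levels via RT-PCR, 6-FAM primer-extension labelling, HpaI digestion and capillary electrophoresis. Cells: HepG2 carrying transfected RARg-GAL4 chimera plus UAS reporter set. Dosing 24 h; DMSO negative control.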

[10] = target: human Thyroid Receptor alpha (THRa1), THRA (gene 7067) (UniProt P10827); test: ATG_THRa1_TRANS: Attagene TRANS-FACTORIAL HepG2 Assay for human Thyroid Receptor alpha (THRa1) (AID 2283014)
Sequence of human Thyroid Receptor alpha (THRa1), THRA (gene 7067) (P10827 whole entry, looked up, the tested form may be a part): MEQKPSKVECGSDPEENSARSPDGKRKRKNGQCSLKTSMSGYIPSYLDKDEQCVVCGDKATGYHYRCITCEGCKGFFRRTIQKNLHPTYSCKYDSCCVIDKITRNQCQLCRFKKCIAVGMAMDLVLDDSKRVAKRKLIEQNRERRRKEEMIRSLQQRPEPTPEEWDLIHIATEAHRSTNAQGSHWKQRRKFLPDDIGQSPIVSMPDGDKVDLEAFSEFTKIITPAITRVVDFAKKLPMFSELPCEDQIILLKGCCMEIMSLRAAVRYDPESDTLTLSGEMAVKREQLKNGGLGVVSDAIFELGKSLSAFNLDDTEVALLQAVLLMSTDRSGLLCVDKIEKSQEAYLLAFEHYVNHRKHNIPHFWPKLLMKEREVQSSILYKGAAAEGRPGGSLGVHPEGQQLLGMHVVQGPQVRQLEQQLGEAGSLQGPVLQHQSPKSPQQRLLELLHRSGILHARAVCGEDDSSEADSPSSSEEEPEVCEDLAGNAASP
How it was run: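 HepG2 cells transiently transfected with multiplexed GAL4-UAS reporter units for exogenous chimeric THRa1-Gal4; reporter mRNA measured 24 h after dosing by RT-PCR, 6-FAM labelling, HpaI digestion and capillary electrophoresis. Gain-of-signal fitted versus DMSO baseline.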

[11] = target: human Peroxisome Proliferator-activated Receptor delta (PPARd), PPARD (gene 5467) (UniProt Q03181); test: ATG_PPARd_TRANS: Attagene TRANS-FACTORIAL HepG2 Assay for human Peroxisome Proliferator-activated Receptor delta (PPARd) (AID 2283002)
Sequence of human Peroxisome Proliferator-activated Receptor delta (PPARd), PPARD (gene 5467) (Q03181 whole entry, looked up, the tested form may be a part): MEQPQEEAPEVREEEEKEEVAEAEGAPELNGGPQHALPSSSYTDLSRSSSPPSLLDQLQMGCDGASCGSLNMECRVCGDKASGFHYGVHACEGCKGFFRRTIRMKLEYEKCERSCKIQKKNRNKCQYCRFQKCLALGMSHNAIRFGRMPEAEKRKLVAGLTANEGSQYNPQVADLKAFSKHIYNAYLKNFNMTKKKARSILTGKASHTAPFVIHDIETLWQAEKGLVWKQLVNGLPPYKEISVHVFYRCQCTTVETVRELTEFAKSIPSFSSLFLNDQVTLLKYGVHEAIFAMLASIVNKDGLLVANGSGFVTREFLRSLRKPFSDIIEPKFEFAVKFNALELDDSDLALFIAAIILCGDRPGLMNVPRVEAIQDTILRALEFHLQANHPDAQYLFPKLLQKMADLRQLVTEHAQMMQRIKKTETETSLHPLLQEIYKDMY
How it was run: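 Read-out: reporter mRNA induction, quantified by fluorescent RT-PCR products resolved by capillary electrophoresis. Human HepG2 liver cells carried transiently transfected Gal4-UAS reporter constructs with chimeric NR-Gal4 fusions. Cells were dosed for 24 h; DMSO served as baseline.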

[12] = target: human Retinoic Acid Receptor beta (RARb), RARB (gene 5915) (UniProt P10826); test: ATG_RARb_TRANS: Attagene TRANS-FACTORIAL HepG2 Assay for human Retinoic Acid Receptor beta (AID 2283004)
How it was run: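 HepG2 cells transiently transfected with multiplexed GAL4-UAS reporter units expressing chimeric NR–Gal4 fusions; 24 h compound exposure. Reporter mRNA quantified by RT-PCR, 6-FAM labelling, HpaI digestion and capillary electrophoresis; gain-of-signal fitted against DMSO baseline.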

For `COC(C=C(C)CCC=C(C)C)OC`, the outcome [1] was “inactive”, the AC50 [2] was 57.2 µM (active) and the outcome [3] was “inactive”. For the same compound, the outcome [4] was “inactive”, the outcome [5] was “inactive” and the outcome [6] was “inactive”.
`C=C(C)[C@@H]1CC=C(C)CC1` was tested, and the outcome [1] was “inactive”, the outcome [7] was “inactive” and the outcome [8] was “inactive”. The outcome [4] was “inactive” and the outcome [6] was “inactive”.
In the case of `Cc1c[nH]c(=O)[nH]c1=O`, the outcome [1] is reported as “inactive”, the outcome [7] is reported as “inactive” and the outcome [3] is reported as “inactive”. The outcome [9] was “inactive”, the outcome [5] was “inactive” and the outcome [6] was “inactive”. The outcome [10] was “inactive”.
For `O=C(O)C1CCC(C(=O)O)CC1` (centres undefined), the outcome [1] was “inactive” and the outcome [6] was “inactive”.
With `CC(C)(CO)COC(=O)C(C)(C)CO` the outcome [11] was “inactive”, the outcome [12] was “inactive” and the outcome [3] was “inactive”. The outcome [8] was “inactive” and the outcome [10] was “inactive”.
For `COC(Cc1ccccc1)OC`, the outcome [1] was “inactive”, the outcome [2] was “inactive” and the outcome [8] was “inactive”. The outcome [4] was “inactive”.
`C=CC(C)(O)CC/C=C(\C)CC` (centres undefined) was tested, and the outcome [11] was “inactive”, the outcome [12] was “inactive” and the outcome [7] was “inactive”. The outcome [2] was “inactive”, the outcome [9] was “inactive” and the outcome [5] was “inactive”. The outcome [6] was “inactive”.
For `O=C(OCc1ccccc1)c1ccc(O)cc1`, the outcome [1] was “inactive”, the AC50 [2] was 49.9 µM (active) and the AC50 [3] was 63.2 µM (active). For the same compound, the outcome [5] was “inactive” and the outcome [6] was “inactive”.
With `C=C(C)C1CC=C(C)CC1` (centres undefined) the outcome [1] was “inactive”, the outcome [3] was “inactive” and the outcome [9] was “inactive”. For the same compound, the outcome [4] was “inactive” and the outcome [6] was “inactive”.
`C=CCOC(=O)c1ccc(C(=O)OCC=C)c(C(=O)OCC=C)c1` was tested, and the AC50 [1] was 8.92 µM (active), the AC50 [2] was 27.7 µM (active) and the outcome [3] was “inactive”. The outcome [5] was “inactive”, the outcome [6] was “inactive” and the outcome [10] was “inactive”.
With `C=CCCCCCCCCOC(C)=O` the outcome [1] was “inactive”, the outcome [2] was “inactive” and the outcome [3] was “inactive”. For the same compound, the outcome [5] was “inactive”, the outcome [6] was “inactive” and the outcome [10] was “inactive”.
For `N#CC1(N)CCCCC1`, the outcome [1] was “inactive”, the outcome [2] was “inactive” and the outcome [9] was “inactive”. The outcome [8] was “inactive”, the outcome [5] was “inactive” and the outcome [6] was “inactive”.
`CCC(C)C(=O)OCCc1ccccc1` (centres undefined) was tested, and the outcome [1] was “inactive”, the outcome [3] was “inactive” and the outcome [4] was “inactive”. For the same compound, the outcome [5] was “inactive”, the outcome [6] was “inactive” and the outcome [10] was “inactive”.
In the case of `CC(=O)CCC=C(C)C`, the outcome [1] is reported as “inactive”, the outcome [2] is reported as “inactive” and the outcome [8] is reported as “inactive”. For the same compound, the outcome [6] was “inactive” and the outcome [10] was “inactive”.
`C=CCCCCCCCCO` was tested, and the outcome [1] was “inactive”, the outcome [2] was “inactive” and the outcome [5] was “inactive”. The outcome [6] was “inactive”.
With `O=C1CCCN1C1CCCCC1` the outcome [1] was “inactive”, the outcome [2] was “inactive” and the outcome [3] was “inactive”. For the same compound, the outcome [6] was “inactive”.
`Nc1ccnc(=O)[nH]1` was tested, and the outcome [1] was “inactive”, the outcome [2] was “inactive” and the outcome [8] was “inactive”. For the same compound, the outcome [4] was “inactive” and the outcome [6] was “inactive”.
For `O=C(O)CCC(=O)O`, the outcome [1] was “inactive”, the outcome [8] was “inactive” and the outcome [6] was “inactive”.
With `CC12CCC(CC1)C(C)(C)O2` the outcome [11] was “inactive”, the outcome [12] was “inactive” and the outcome [8] was “inactive”. For the same compound, the outcome [6] was “inactive”.
In the case of `CCCCCCCCCCCC(=O)OCC`, the outcome [1] is reported as “inactive”, the outcome [2] is reported as “inactive” and the outcome [9] is reported as “inactive”. The outcome [4] was “inactive” and the outcome [6] was “inactive”.
In the case of `CCCCCCCC(=O)OCC(COC(=O)CCCCCCC)OC(=O)CCCCCCC`, the outcome [1] is reported as “inactive”, the outcome [2] is reported as “inactive” and the outcome [8] is reported as “inactive”.
For `CCCCC(C=O)CC` (centres undefined), the outcome [1] was “inactive”, the outcome [2] was “inactive” and the outcome [3] was “inactive”. The outcome [5] was “inactive” and the outcome [6] was “inactive”.
In the case of `C=C(C)C1CC=C(C)C(OC(C)=O)C1` (centres undefined), the outcome [11] is reported as “inactive”, the outcome [7] is reported as “inactive” and the outcome [2] is reported as “inactive”. The outcome [3] was “inactive”, the outcome [9] was “inactive” and the outcome [8] was “inactive”. The outcome [6] was “inactive”.
In the case of `CCC[Si](OC)(OC)OC`, the outcome [11] is reported as “inactive”, the outcome [12] is reported as “inactive” and the outcome [7] is reported as “inactive”. For the same compound, the outcome [3] was “inactive”, the outcome [9] was “inactive” and the outcome [4] was “inactive”. For the same compound, the outcome [5] was “inactive” and the outcome [6] was “inactive”.
In the case of `C=C(C)OC(C)=O`, the outcome [1] is reported as “inactive”, the outcome [3] is reported as “inactive” and the outcome [9] is reported as “inactive”. For the same compound, the outcome [4] was “inactive”.
With `C=CC(C)(CCC=C(C)C)OC(=O)C=Cc1ccccc1` (centres undefined) the outcome [1] was “inactive”, the AC50 [2] was 4.97 µM (active) and the outcome [6] was “inactive”. For the same compound, the outcome [10] was “inactive”.
In the case of `Cn1cccc1`, the outcome [11] is reported as “inactive”, the outcome [7] is reported as “inactive” and the outcome [2] is reported as “inactive”. The outcome [3] was “inactive”, the outcome [8] was “inactive” and the outcome [4] was “inactive”. The outcome [5] was “inactive” and the outcome [6] was “inactive”.
In the case of `CC1=C(O)C(=O)C(C)O1` (centres undefined), the outcome [11] is reported as “inactive”, the outcome [12] is reported as “inactive” and the outcome [7] is reported as “inactive”. For the same compound, the outcome [9] was “inactive”, the outcome [8] was “inactive” and the outcome [4] was “inactive”. The outcome [5] was “inactive” and the outcome [6] was “inactive”.
With `CCC(=O)C1CC(C(C)C)CC=C1C` (centres undefined) the outcome [11] was “inactive”, the outcome [7] was “inactive” and the AC50 [2] was 58.3 µM (active). The AC50 [3] was 3.16 µM (active), the outcome [9] was “inactive” and the outcome [8] was “inactive”. For the same compound, the outcome [5] was “inactive”.
